Inconclusive results are not listed. Values without a mark were called inactive. The source made the active and inactive calls. Calls follow the shape of the dose curve; as a rule, active = well fitted curve in the direction sought with a large enough effect; inconclusive = small, poorly fitted or top-dose-only effect, or another doubt; inactive = no such curve, though single readings can be large; an effect the other way counts as inactive or inconclusive.

The target of experiment [1] is Glutathione peroxidase 1 (Homo sapiens) (UniProt P07203). Description: Primary qHTS Assay for Inhibitors of Recombinant Selenoprotein Glutathione Peroxidase 1 (GPX1) (AID 1845191). Also: nearly all actives have a fitted effect of over 65% in size. The settings on record: outcome: dose series up to 48.8 µM unless noted. The method in brief:
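GPX1 10 nM, GR 100 nM, GSH 1 mM, NADPH 0.5 mM, CHP 0.5 mM (final). 30-min cpd preincubation, RT. Ex340/Em450 read t=0, t=15 min.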
In general terms: qHTS replaces the single test concentration by a dilution series.

Experiment [2] addresses Phospholipid hydroperoxide glutathione peroxidase GPX4 (Homo sapiens) (UniProt P36969). The experiment in a line: Primary qHTS Assay for Inhibitors of Recombinant Selenoprotein Glutathione Peroxidase 4 (GPX4) (AID 1845192). Also: nearly all actives have a fitted effect of over 65% in size. As to activity change, negative = inhibition: % is scaled to controls: 0 for no effect and ±100 for the full control effect. The settings on record: outcome: dose series up to 50 µM unless noted. The method, boiled down: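 qHTS, GR-coupled: GPX4 200 nM + cpd 30 min RT → GSH 1 mM, NADPH 0.5 mM, GR 100 nM → CHP 0.5 mM start; fluor 340/450 at t0 and t15 min; no-enzyme wells as control.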

Experiment [3] addresses Luciferin 4-monooxygenase (Photinus pyralis) (UniProt P08659). The experiment in a line: Biochemical firefly luciferase enzyme assay for NPC (AID 624030).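 Also: purified P. pyralis luciferase at 10 nM with luciferin and ATP substrate; 0% = DMSO and -100% = full luciferase inhibition by PTC124 control; nearly all actives have a fitted effect of over 70% in size.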 The method in brief:
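Counter-screen for direct inhibition of the luciferase enzyme by approved-drug library compounds, run at 10 nM enzyme in 50 mM Tris acetate (final). Luminescence was read within 5 min of enzyme-buffer addition and normalized to PTC124 versus DMSO (0%).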

In a further experiment the test system is AS120. Description: qHTS profiling for inhibitors of Plasmodium falciparum proliferation (AID 504749).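 Also: 0% = DMSO vehicle and full inhibition = artemisinin control; nearly all actives have a fitted effect of over 60% in size.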 The settings on record: P. falciparum in erythrocytes, SYBR Green DNA, 72 h; series mostly up to 28.7 µM. The method, boiled down: (§1)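 Quantitative HTS: compounds pinned into medium, infected erythrocytes added (0.3% parasitemia, 2.5% hematocrit), 72 h culture at 37 C under 5% CO2. Saponin/Triton lysis with SYBR Green I, overnight RT, then fluorescence read.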

The subject of the next experiment is ATS189. The description is as above. The settings on record: P. falciparum in erythrocytes, SYBR Green DNA, 72 h; series mostly up to 12.8 µM. The method, boiled down: as §1
A further experiment has as its system CP185. Described as above. The settings on record: P. falciparum in erythrocytes, SYBR Green DNA, 72 h; series mostly up to 12.8 µM. The method in brief: as §1
The next experiment concerns CP191. The description is as above. The settings on record: P. falciparum in erythrocytes, SYBR Green DNA, 72 h; series mostly up to 12.8 µM. The method in brief: as §1
A further experiment deals with CP192. The description is as above. The settings on record: P. falciparum in erythrocytes, SYBR Green DNA, 72 h; series mostly up to 28.7 µM. The method in brief:
as §1

The subject of the next experiment is CP194. Described as above. The settings on record: P. falciparum in erythrocytes, SYBR Green DNA, 72 h; series mostly up to 12.8 µM. The method, boiled down: as §1
The test system of another experiment is CP201. The description is as above. The settings on record: P. falciparum in erythrocytes, SYBR Green DNA, 72 h; series mostly up to 12.8 µM. The method, boiled down: as §1
The subject of the next experiment is CP203. Described as above. The settings on record: P. falciparum in erythrocytes, SYBR Green DNA, 72 h; series mostly up to 12.8 µM. The method in brief: as §1
A further experiment deals with CP247. The experiment is described as above. The settings on record: P. falciparum in erythrocytes, SYBR Green DNA, 72 h; series mostly up to 12.8 µM. The method, boiled down: as §1
In another experiment the test system is CP286. The description is as above. The settings on record: P. falciparum in erythrocytes, SYBR Green DNA, 72 h; series mostly up to 12.8 µM. The method, boiled down:
as §1

For a further experiment, the system named is CP291. Described as above. The settings on record: P. falciparum in erythrocytes, SYBR Green DNA, 72 h; series mostly up to 12.8 µM. The method, boiled down: as §1
The test system of a further experiment is DFO2036. The experiment is described as above. The settings on record: P. falciparum in erythrocytes, SYBR Green DNA, 72 h; series mostly up to 12.8 µM. The method in brief: as §1
Another experiment has as its system P94_40. The experiment is described as above. The settings on record: P. falciparum in erythrocytes, SYBR Green DNA, 72 h; series mostly up to 12.8 µM. The method, boiled down:
as §1

The subject of another experiment is PC49. The experiment is described as above. The settings on record: P. falciparum in erythrocytes, SYBR Green DNA, 72 h; series mostly up to 12.8 µM. The method, boiled down: as §1
In a further experiment the test system is TAB109. The description is as above. The settings on record: P. falciparum in erythrocytes, SYBR Green DNA, 72 h; series mostly up to 12.8 µM. The method, boiled down:
as §1

Another experiment concerns TAB113. The description is as above. The settings on record: P. falciparum in erythrocytes, SYBR Green DNA, 72 h; series mostly up to 12.8 µM. The method, boiled down:
as §1

For experiment [4], the target named is Cytochrome P450 2C9 (Homo sapiens) (UniProt P11712). The experiment in a line: qHTS Assay for Inhibitors and Substrates of Cytochrome P450 2C9 (AID 883). Also: nearly all actives have a fitted effect of over 60% in size. Also: potency is read from the fitted curve at half-maximal effect. As to activity change, negative = inhibition: % is scaled to controls: 0 for no effect and ±100 for the full control effect. The method in brief:
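Human CYP2C9 (10nM) hydroxylated Luciferin-H (100uM, at its KM) to luciferin in 25mM KPO4. Compound was preincubated 10 min at 37C, then NADPH regeneration started a 60 min reaction at 37C. Luminescence was read after detection reagent, normalized to 57uM sulphaphenazole.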

Cytochrome P450 2C9 (Homo sapiens), sequence (P11712 whole entry, looked up): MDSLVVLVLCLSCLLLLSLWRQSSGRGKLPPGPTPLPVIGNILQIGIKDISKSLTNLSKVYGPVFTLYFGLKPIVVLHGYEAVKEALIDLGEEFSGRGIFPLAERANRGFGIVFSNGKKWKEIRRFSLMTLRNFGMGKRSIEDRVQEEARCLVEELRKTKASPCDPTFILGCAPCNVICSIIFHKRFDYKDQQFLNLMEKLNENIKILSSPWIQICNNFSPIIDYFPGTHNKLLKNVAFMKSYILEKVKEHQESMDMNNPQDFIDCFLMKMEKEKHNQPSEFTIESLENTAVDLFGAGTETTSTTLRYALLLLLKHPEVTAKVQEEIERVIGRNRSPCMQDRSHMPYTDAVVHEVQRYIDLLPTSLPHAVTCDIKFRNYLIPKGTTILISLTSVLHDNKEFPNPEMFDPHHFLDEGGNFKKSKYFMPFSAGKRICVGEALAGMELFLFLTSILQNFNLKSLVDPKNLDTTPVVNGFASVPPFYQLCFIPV
Phospholipid hydroperoxide glutathione peroxidase GPX4 (Homo sapiens), sequence (P36969 whole entry, looked up): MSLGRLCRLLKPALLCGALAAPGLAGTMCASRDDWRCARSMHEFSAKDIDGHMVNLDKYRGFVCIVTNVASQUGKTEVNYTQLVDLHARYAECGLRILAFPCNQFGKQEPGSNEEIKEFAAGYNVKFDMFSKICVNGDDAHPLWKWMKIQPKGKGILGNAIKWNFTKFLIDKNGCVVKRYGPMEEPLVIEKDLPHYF
Luciferin 4-monooxygenase (Photinus pyralis), sequence (P08659 whole entry, looked up): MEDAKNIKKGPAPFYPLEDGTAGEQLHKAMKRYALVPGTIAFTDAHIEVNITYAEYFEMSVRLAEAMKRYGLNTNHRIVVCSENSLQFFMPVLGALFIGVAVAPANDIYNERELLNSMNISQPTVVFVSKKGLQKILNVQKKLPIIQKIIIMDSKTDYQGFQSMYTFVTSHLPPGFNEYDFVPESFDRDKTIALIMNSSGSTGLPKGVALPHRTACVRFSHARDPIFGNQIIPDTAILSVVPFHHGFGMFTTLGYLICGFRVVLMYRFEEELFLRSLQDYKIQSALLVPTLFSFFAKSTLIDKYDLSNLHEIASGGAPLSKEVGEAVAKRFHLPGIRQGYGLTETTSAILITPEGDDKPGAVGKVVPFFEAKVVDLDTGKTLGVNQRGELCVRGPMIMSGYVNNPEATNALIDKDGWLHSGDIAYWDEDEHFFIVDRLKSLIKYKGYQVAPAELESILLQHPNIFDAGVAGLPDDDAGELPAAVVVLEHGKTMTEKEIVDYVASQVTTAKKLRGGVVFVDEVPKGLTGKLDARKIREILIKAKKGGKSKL
Glutathione peroxidase 1 (Homo sapiens), sequence (P07203 whole entry, looked up): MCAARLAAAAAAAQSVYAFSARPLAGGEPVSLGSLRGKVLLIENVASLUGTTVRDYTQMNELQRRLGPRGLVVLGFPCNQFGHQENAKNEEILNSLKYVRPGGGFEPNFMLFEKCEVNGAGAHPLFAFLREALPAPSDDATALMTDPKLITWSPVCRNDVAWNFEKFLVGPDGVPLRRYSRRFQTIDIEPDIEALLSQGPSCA

As to `CC1(C)SC2C(NC(=O)Cc3ccccc3)C(=O)N2C1C(=O)O` (configuration not stated), the outcome in experiment [1] and in experiment [2] was inactive.
With `O=C(Cc1cccs1)NC1C(=O)N2C(C(=O)[O-])=C(C[n+]3ccccc3)CSC12` (configuration not stated), the compound was classed as inactive in experiment [3] and in [2]. Moreover, the Potency entry in the experiment with AS120, in the experiment on ATS189, in the experiment with CP185, with CP191, in the experiment with CP192 and with CP194 was “inactive” throughout. Further, the Potency result with CP201, in the experiment with CP203, with CP247, in the experiment on CP286, in the experiment with CP291 and in the experiment with DFO2036 was “inactive” throughout. In addition, the Potency result with P94_40, in the experiment on PC49, with TAB109 and in the experiment on TAB113 was “inactive” throughout.
For `C#C[C@]1(O)CCC2C3CCC4=C(CCC(=O)C4)C3CC[C@@]21C` (some centres not stated), in [1], the result was inactive.
Regarding `CN1[C@@H]2CC[C@H]1CC(OC(=O)[C@@H](O)c1ccccc1)C2` (some centres not stated), the result in [3] was inactive. In addition, the Potency entry in the experiment on AS120, in the experiment with ATS189, in the experiment on CP185, in the experiment on CP191, in the experiment on CP192 and with CP194 was “inactive” in each case. The Potency result with CP201, in the experiment with CP203, in the experiment on CP247, in the experiment with CP286, in the experiment on CP291 and in the experiment on DFO2036 was “inactive” throughout. The Potency entry with P94_40, with PC49, in the experiment with TAB109 and in the experiment with TAB113 was “inactive” in each case.
For the compound `CC12CC[C@@H]3c4ccc(OS(=O)(=O)O)cc4CC[C@H]3C1CCC2=O` (some centres not stated), the result in [3], in [1] and in [2] was inactive.
For the compound `C[N+](C)(C)CC(O)CC(=O)O` (configuration not stated), the call in [3], in [1] and in experiment [2] was inactive. For the same compound, the Potency entry with AS120, in the experiment on ATS189, in the experiment on CP185, in the experiment on CP191, in the experiment with CP192 and with CP194 was “inactive” throughout. For the same compound, the Potency entry in the experiment with CP201, in the experiment with CP203, with CP247, in the experiment with CP286, with CP291 and in the experiment with DFO2036 was “inactive” throughout. For the same compound, the Potency result in the experiment with P94_40, in the experiment with PC49, with TAB109 and in the experiment with TAB113 was “inactive” in each case.
Regarding `Oc1ccc2c(c1)OCC1(O)Cc3cc(O)c(O)cc3C21` (configuration not stated), in [1], the outcome was inactive.
As for `CN1C(CC(=O)c2ccccc2)CCCC1CC(O)c1ccccc1` (configuration not stated), the result in [1] and in experiment [2] was inactive.
For the compound `CC(C)(S)[C@H](N)C(=O)O`, the outcome in experiment [1] was “inactive [at 4.49 µM]”; in [2] it was “inactive [at 4.52 µM]”.
With `C[C@@H]1CCC[C@H](C)N1NC(=O)c1ccc(Cl)c(S(N)(=O)=O)c1`, the compound was called inactive in [3], in experiment [1] and in experiment [2]. Moreover, the Potency entry with AS120, with ATS189, in the experiment with CP185, with CP191, in the experiment with CP192 and in the experiment on CP194 was “inactive” in each case. In addition, the Potency result in the experiment on CP201, in the experiment on CP203, in the experiment on CP247, in the experiment with CP286, in the experiment with CP291 and with DFO2036 was “inactive” each time. Moreover, the Potency result in the experiment on P94_40, in the experiment with PC49, with TAB109 and with TAB113 was “inactive” throughout.
As for `C=C(NC(=O)C(=C)NC(=O)c1csc(C2=NC3c4csc(n4)C4NC(=O)c5csc(n5)C(C(C)(O)C(C)O)NC(=O)C5CSC(=N5)C(=CC)NC(=O)C(C(C)O)NC(=O)c5csc(n5)C3(CC2)NC(=O)C(C)NC(=O)C(=C)NC(=O)C(C)NC(=O)C(C(C)CC)NC2C=Cc3c(C(C)O)cc(nc3C2O)C(=O)OC4C)n1)C(N)=O` (configuration not stated), the result in experiment [1] was inactive.
As for `CN(C)C(=O)c1ccc(-c2nc(N(C)C)c3ccccc3n2)cc1`, the activity change, negative = inhibition in [4] is 29.4% [at 2.29 µM].
Turning to `CN1CCCC[C@@H]1CCN1c2ccccc2Sc2ccc(S(C)=O)cc21` (some centres not stated), in experiment [3], the compound was called inactive. Moreover, the Potency result with AS120, in the experiment with ATS189, in the experiment on CP185, in the experiment on CP191, in the experiment on CP192 and with CP194 was “inactive” in each case. In addition, the Potency result with CP201, with CP203, in the experiment on CP247, in the experiment with CP286, in the experiment on CP291 and in the experiment on DFO2036 was “inactive” in each case. In addition, the Potency result with P94_40, in the experiment on PC49, in the experiment on TAB109 and in the experiment with TAB113 was “inactive” throughout.
Turning to `COCC(=O)N1CCC2(CCN(Cc3ccncc3)CC2)CC1`, the Potency in [4] is 0.398 µM (active).
In the case of `COc1ccc2[nH]cc(CCNc3ncnc4ccc(-c5ccc(C(=O)N(C)C)cc5)cc34)c2c1`, the Potency in experiment [4] was 0.251 µM (active).
Still for that read-out and setting: the result for `N#CCCn1c(=O)cnc2cnc(N3CCNCC3)nc21` reads “inactive”.
Take `Cc1cccc(CNc2ccnc(-c3ccccc3CN(C)C)n2)c1`: the activity change, negative = inhibition in experiment [4] is 13.9% [at 2.29 µM].
As for `O=C(c1cc(C(F)(F)F)cc(C(F)(F)F)c1)N1CCC2(CC1)CCN(c1ncccn1)CC2`, in experiment [4], the Potency result was “inactive”.
Same read-out and setting: the result for `FC(F)(F)c1cc(CN2CC[C@@]3(CCCNC3)C2)cc(C(F)(F)F)c1` reads “inactive”; that for `N#CCCn1c(=O)c(-c2ccc(Cl)cc2)nc2cnc(Oc3cccc(Cl)c3)nc21`, “inactive”.
`CCCN(CCC)C(=O)[C@@H](CCC(=O)O)NC(=O)c1ccccc1`: the result in [3] was inactive. For the same compound, the Potency entry with AS120, in the experiment with ATS189, in the experiment on CP185, in the experiment on CP191, in the experiment on CP192 and in the experiment on CP194 was “inactive” throughout. Further, the Potency result in the experiment on CP201, with CP203, in the experiment on CP247, with CP286, with CP291 and in the experiment with DFO2036 was “inactive” each time. Also, the Potency entry in the experiment with P94_40, in the experiment with PC49, in the experiment with TAB109 and in the experiment with TAB113 was “inactive” in each case.

The values are drawn from PubChem BioAssay (NCATS).
